Test results: PubChem BioAssay AID1159580 (chemical genetic matrix, 2015)
Several values for one entry are separate records, joined by “and”; a condition that tells them apart may be missing. Equal values may be shown once. Among all 5,500 compounds or so, about 2,000 (36%) were called active. Roughly 18% stayed inconclusive and do not appear here. No stated cut-off is given here; in the data, active means normalized growth mostly below about 0.91 (no sharp cut-off); inconclusive means no clear call, values can overlap the other calls; inactive means mostly above about 0.92. The list shows a part of the results.

Assay: chemical genetic growth profiling, strain panel (AID 1159580);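 further: tested at 20 µM; growth read once vehicle control cultures reached saturation at 30 °C; 1 = growth at the plate median or of vehicle wells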
Conditions: S. cerevisiae deletion strains, growth OD

Measured: normalized growth

Cc1cc(O)c2c(c1O)C(=O)c1c(O)cc(C)c(O)c1C2=O
inactive: locus YAL013W, strain DEP1, stronger effect = lower value 0.982 | locus YAL021C, strain ccr4, stronger effect = lower value 0.948 | locus YAL026C, strain drs2, stronger effect = lower value 0.969 | locus YAL030W, strain snc1, stronger effect = lower value 0.951 | locus YBL061C, strain skt5, stronger effect = lower value 0.968 | locus YBR009C, strain hhf1, stronger effect = lower value 0.97 | locus YBR021W, strain FUR4, stronger effect = lower value 1.12 | locus YBR023C, strain chs3, stronger effect = lower value 0.983 | locus YBR171W, strain sec66, stronger effect = lower value 0.948 | locus YBR229C, strain ROT2, stronger effect = lower value 0.969 | locus YBR231C, strain swc5, stronger effect = lower value 0.974 | locus YBR279W, strain paf1, stronger effect = lower value 0.989 | locus YCL011C, strain gbp2, stronger effect = lower value 0.939 | locus YCL016C, strain dcc1, stronger effect = lower value 0.978 | locus YCL029C, strain bik1, stronger effect = lower value 0.988 | locus YCL061C, strain MRC1, stronger effect = lower value 0.978 | locus YCL069W, strain vba3, stronger effect = lower value 0.966 | locus YCR088W, strain abp1, stronger effect = lower value 0.98 | locus YDL005C, strain med2, stronger effect = lower value 0.971 | locus YDL035C, strain GPR1, stronger effect = lower value 0.975 | locus YDL040C, strain nat1, stronger effect = lower value 0.991 | locus YDL074C, strain BRE1, stronger effect = lower value 1 | locus YDL101C, strain DUN1, stronger effect = lower value 0.947 | locus YDL134C, strain PPH21, stronger effect = lower value 0.967 | locus YDL185W, strain tfp1, stronger effect = lower value 0.979 | locus YDL192W, strain arf1, stronger effect = lower value 0.987 | locus YDR001C, strain nth1, stronger effect = lower value 0.952 | locus YDR069C, strain doa4, stronger effect = lower value 0.942 | locus YDR101C, strain arx1, stronger effect = lower value 0.993 | locus YDR137W, strain rgp1, stronger effect = lower value 0.877 | locus YDR150W, strain NUM1, stronger effect = lower value 0.989 | locus YDR159W, strain sac3, stronger effect = lower value 0.973 | locus YDR162C, strain NBP2, stronger effect = lower value 0.921 | locus YDR195W, strain ref2 1.04 | locus YDR297W, strain sur2, stronger effect = lower value 0.973 | locus YDR318W, strain mcm21, stronger effect = lower value 0.985 | locus YDR334W, strain swr1, stronger effect = lower value 0.921 | locus YDR335W, strain msn5, stronger effect = lower value 0.961 | locus YDR388W, stronger effect = lower value 0.986 | locus YDR392W, strain spt3, stronger effect = lower value 0.858 | locus YDR502C, strain sam2, stronger effect = lower value 1 | locus YEL003W, strain gim4, stronger effect = lower value 0.956 | locus YEL037C, strain rad23, stronger effect = lower value 0.972 | locus YEL061C, strain CIN8 (second series), stronger effect = lower value 0.97 | locus YEL061C, strain CIN8, stronger effect = lower value 0.97 | locus YER015W, strain faa2, stronger effect = lower value 0.95 | locus YER016W, strain bim1, stronger effect = lower value 0.979 | locus YER110C, stronger effect = lower value 0.992 | locus YER111C, strain swi4, stronger effect = lower value 0.963 | locus YER155C, strain BEM2 (second series), stronger effect = lower value 0.946 | locus YER155C, strain BEM2, stronger effect = lower value 0.996 | locus YER167W, strain BCK2, stronger effect = lower value 1.01 | locus YFR010W, strain ubp6, stronger effect = lower value 0.942 | locus YGL078C, strain dbp3, stronger effect = lower value 0.993 | locus YGL086W, strain mad1, stronger effect = lower value 0.981 | locus YGL167C, strain pmr1, stronger effect = lower value 0.977 | locus YGL173C, strain kem1, stronger effect = lower value 0.946 | locus YGL227W, strain vid30, stronger effect = lower value 0.983 | locus YGL240W, strain doc1, stronger effect = lower value 0.962 | locus YGL248W, strain PDE1, stronger effect = lower value 0.945 | locus YGL253W, strain hxk2, stronger effect = lower value 0.985 | locus YGR078C, strain PAC10, stronger effect = lower value 0.983 | locus YGR135W, strain pre9, stronger effect = lower value 0.988 | locus YGR229C, strain SMI1, stronger effect = lower value 0.992 | locus YGR252W, strain gcn5, stronger effect = lower value 1.16 | locus YHR013C, strain ard1, stronger effect = lower value 0.957 | locus YHR027C, strain rpn1, stronger effect = lower value 0.951 | locus YHR030C, strain SLT2, stronger effect = lower value 0.964 and 0.996 | locus YHR079C, strain IRE1 (second series), stronger effect = lower value 0.985 | locus YHR079C, strain IRE1, stronger effect = lower value 1 | locus YHR094C, strain hxt1, stronger effect = lower value 0.995 | locus YHR129C, strain ARP1, stronger effect = lower value 0.963 | locus YHR142W, strain chs7, stronger effect = lower value 0.964 | locus YHR200W, strain rpn10, stronger effect = lower value 0.994 | locus YIL066C, strain RNR3, stronger effect = lower value 0.939 | locus YIL073C, strain SPO22, stronger effect = lower value 1.3 | locus YIL125W, strain kgd1, stronger effect = lower value 1 | locus YIR030C, strain dcg1, stronger effect = lower value 0.997 | locus YJL092W, strain hpr5, stronger effect = lower value 0.965 | locus YJL095W, strain BCK1 (second series), stronger effect = lower value 0.974 | locus YJL095W, strain BCK1, stronger effect = lower value 0.893 and 0.997 | locus YJL115W, strain asf1, stronger effect = lower value 0.938 | locus YJL129C, strain trk1, stronger effect = lower value 0.891 | locus YJL134W, strain LCB3, stronger effect = lower value 0.977 | locus YJL154C, strain vps35, stronger effect = lower value 0.971 | locus YJL164C, strain tpk1, stronger effect = lower value 0.971 | locus YJL166W, strain qcr8, stronger effect = lower value 0.978 | locus YJL168C, strain set2, stronger effect = lower value 0.969 | locus YJL187C, strain SWE1 (second series), stronger effect = lower value 0.903 | locus YJL187C, strain SWE1, stronger effect = lower value 0.968 | locus YJR043C, strain POL32, stronger effect = lower value 1.02 | locus YJR066W, strain TOR1, stronger effect = lower value 0.926
